Source: PubChem BioAssay (NCATS)
Results filed as inconclusive are left out. Unmarked numbers belong to inactive results. Calls of active or inactive are those of the source. Calls come from the whole dose curve.
% is set by controls: 0 for no effect and ±100 for the full control effect; potency is the fitted concentration of half-maximal effect.

Biological target: Nucleoprotein (Lymphocytic choriomeningitis virus (strain Armstrong)) (UniProt P09992)
Sequence (P09992 whole entry, looked up): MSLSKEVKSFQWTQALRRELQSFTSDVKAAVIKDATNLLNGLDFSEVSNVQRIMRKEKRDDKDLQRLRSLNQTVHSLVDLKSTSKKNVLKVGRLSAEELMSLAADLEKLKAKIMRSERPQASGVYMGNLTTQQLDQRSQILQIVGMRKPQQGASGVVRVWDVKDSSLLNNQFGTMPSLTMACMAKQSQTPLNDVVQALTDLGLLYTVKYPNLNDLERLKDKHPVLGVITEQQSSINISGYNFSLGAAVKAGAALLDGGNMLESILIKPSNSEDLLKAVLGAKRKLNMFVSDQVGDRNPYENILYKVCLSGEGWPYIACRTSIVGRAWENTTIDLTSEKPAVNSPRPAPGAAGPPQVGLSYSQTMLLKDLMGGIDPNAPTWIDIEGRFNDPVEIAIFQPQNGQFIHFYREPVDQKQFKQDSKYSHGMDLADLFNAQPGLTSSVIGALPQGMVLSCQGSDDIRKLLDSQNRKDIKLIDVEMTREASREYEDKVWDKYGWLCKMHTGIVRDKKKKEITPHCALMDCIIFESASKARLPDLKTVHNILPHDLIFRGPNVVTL
Assay: qHTS for Inhibitors of the Functional Ribonucleoprotein Complex (vRNP) of Lymphocytic Choriomeningitis Arenaviruses (LCMV): LCMV Primary Screen - GLuc reporter signal (AID 1347086); note: nearly all actives have a fitted effect of over 70% in size
Settings: LCMV minigenome vRNP cell assay, Gaussia luciferase reporter; series mostly up to 57.5 µM; activity change, negative = inhibition: at the top concentration
In the case of Cc1ccn(-c2ccc(-c3ncco3)cc2)c(=O)c1-c1ccc2nc(N)ncc2c1, the “activity change, negative = inhibition” value is reported as 6.07%. In the case of CC(C)CNc1ccnc(NCc2csc(-c3ccccc3)n2)n1, the Potency is reported as 15.3 µM (active). With NC(=O)N1CCC(CC(=O)N2CCC([C@H]3c4ncc(Br)cc4CCc4cc(Cl)cc(Br)c43)CC2)CC1 the Potency was 12.2 µM (active). In the case of CNC(=O)c1ccc(Nc2cc(Nc3ccccc3S(=O)(=O)C(C)C)c3cc[nH]c3n2)nc1, the Potency is reported as 27.3 µM (active). In the case of CNC1CCC(N(Cc2cccc(-c3ccncc3)c2)C(=O)c2sc3ccccc3c2Cl)CC1 (centres undefined), the Potency is reported as 10.9 µM (active). In the case of Cc1cc(C(=O)N2CCN(c3cccc(Cl)c3)CC2)n(-c2ccccc2)n1, the Potency is reported as 6.85 µM (active). For C[C@@H]1COC(Nc2ccc3ncnc(Nc4ccc(OCc5nccs5)c(Cl)c4)c3c2)=N1, the Potency was 1.22 µM (active). For O=C(Nc1cccc(Br)c1)c1cccc(S(=O)(=O)N2CCCCCC2)c1, the Potency was 15.3 µM (active). In the case of c1cc(N[C@@H]2CCNC2)nc(-c2cnc3ccc(-c4cn[nH]c4)cn23)c1, the “activity change, negative = inhibition” value is reported as -27.2%. For c1ccc2c(Cc3c[nH]c4ccccc34)c[nH]c2c1, the Potency was 13.7 µM (active). In the case of CS(=O)(=O)N1CCc2c(-c3cnc(N)nc3)nc(N3CCOCC3)nc21, the “activity change, negative = inhibition” value is reported as -23.4%. In the case of COc1ccc(C=Cc2cc(OC)c(OC)c(OC)c2)cc1NC(=O)[C@H](N)CO, the “activity change, negative = inhibition” value is reported as -85.5%. For COCCOc1ccc2c(c1)ncn2-c1ccc2cccc(N3CCC(N)CC3)c2n1, the “activity change, negative = inhibition” value was -43.7%. With NC(=O)Nc1cc(-c2ccc(CN3CCOCC3)cc2)sc1C(N)=O the “activity change, negative = inhibition” value was -40.4%. With C[C@]12CC[C@@H]3c4ccc(O)cc4CC[C@H]3[C@H]1CC[C@H]2O the Potency was 1.22 µM (active).

Tested on: not listed separately
Assay: Cytotoxicity counterscreen for inhibitors of SARS-CoV-2 cell entry (AID 1645845); note: nearly all actives have a fitted effect of over 50% in size
Settings: cell viability (SARS-CoV-2 entry assay cells); series mostly up to 57.1 µM; activity change, negative = cytotoxicity: at the top concentration; outcome: at the top concentration
How it was run: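 ATP-content luminescence (ATPLite 1step, 15 min RT) read after 48 h compound exposure of Expi293F cells stably expressing human ACE2; normalized to cells-only wells and media-only wells.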
With Cc1c(NC(=O)OC[C@@H]2COCCN2)cn2ncnc(Nc3ccc4c(cnn4Cc4cccc(F)c4)c3)c12 the “outcome” value was “inactive”. For Cc1ccn(-c2ccc(-c3ncco3)cc2)c(=O)c1-c1ccc2nc(N)ncc2c1, the “activity change, negative = cytotoxicity” value was -16.4%. With Nc1nc(N)c2nc(-c3cccc(O)c3)c(-c3cccc(O)c3)nc2n1 the “activity change, negative = cytotoxicity” value was -12.1%. For COc1cc2ncnc(Nc3cccc(Br)c3)c2cc1OC, the “outcome” value was “inactive”. For Cc1c(Cn2c(C)nc3c(C(=O)O)cc(N4CCOCC4)cc32)cccc1C(F)(F)F, the “outcome” value was “inactive”. In the case of C#Cc1cccc(Nc2ncnc3cc(OCCOC)c(OCCO)cc23)c1, the “activity change, negative = cytotoxicity” value is reported as -14.7%. For CN(C)N=Nc1nc[nH]c1C(N)=O, the “activity change, negative = cytotoxicity” value was -20.9%. With CNC1CCC(N(Cc2cccc(-c3ccncc3)c2)C(=O)c2sc3ccccc3c2Cl)CC1 (centres undefined) the Potency was 31.6 µM (active). In the case of Cc1cc(C(=O)N2CCN(c3cccc(Cl)c3)CC2)n(-c2ccccc2)n1, the “activity change, negative = cytotoxicity” value is reported as -29.2%. With CC1=C(CC(=O)O)c2cc(F)ccc2C1=Cc1ccc(S(C)=O)cc1 (centres undefined) the “outcome” value was “inactive”. With C[C@@H]1COC(Nc2ccc3ncnc(Nc4ccc(OCc5nccs5)c(Cl)c4)c3c2)=N1 the Potency was 31.6 µM (active). In the case of C[C@@H](NC(=O)c1ncnc(N)c1Cl)c1ncc(C(=O)Nc2cc(C(F)(F)F)c(Cl)cn2)s1, the “activity change, negative = cytotoxicity” value is reported as -4.51%. In the case of Cn1cc(C2=C(c3c4n(c5ccccc35)CCC(CN)C4)C(=O)NC2=O)c2ccccc21 (centres undefined), the activity change, negative = cytotoxicity is reported as -8.45% [at 11.3 µM]. In the case of Cc1cnc(Nc2ccc(CN3CCOCC3)cc2)nc1Nc1cccc(S(=O)(=O)NC(C)(C)C)c1, the Potency is reported as 12.6 µM (active). With Cc1ccc(NC(=O)c2cccc(N(C)C)c2)cc1NC(=O)c1ccc(O)cc1 the “activity change, negative = cytotoxicity” value was -9.46%. In the case of c1ccc2c(Cc3c[nH]c4ccccc34)c[nH]c2c1, the “activity change, negative = cytotoxicity” value is reported as -25.9%. In the case of CCOC(=O)C1=C(C)NC(=S)NC1c1cccc(O)c1 (centres undefined), the “outcome” value is reported as “inactive”. With CS(=O)(=O)N1CCc2c(-c3cnc(N)nc3)nc(N3CCOCC3)nc21 the Potency was 3.55 µM (active). For NC(=O)Nc1cc(-c2ccc(CN3CCOCC3)cc2)sc1C(N)=O, the “activity change, negative = cytotoxicity” value was 0.399%.
